# Targets with a hit are over-represented here; the source holds about 8,800 in all. About 0.5% of all pairs of compound and target were hits. Values without a mark were called inactive.
# Key:
# Assay in all cases: log2 fold change, soluble protein after heating vs DMSO (PISA); higher = thermal stabilisation; K562 lysate, 10 uM; active = over 0.2 and 3.5 SD of the protein, either way, in both replicates (recomputed)
# vemurafenib = compound: CCCS(=O)(=O)Nc1ccc(F)c(C(=O)c2c[nH]c3ncc(-c4ccc(Cl)cc4)cc23)c1F [vemurafenib]
# Outline: (§1)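 Quantification was by TMTpro 16plex LC-MS/MS with equalised channel sums, applied to the supernatant after 21,000xg for 90 min. Samples were crude K562 extract at 1 mg/mL protein in PBS pH 7.4 with 1 mM MgCl2, treated with 10 μM compound for 30 min, heated for 3 min across 48°C-58°C, pooled and brought to 0.5% NP-40 at 4°C. Values are log-two fold changes in thermal stability relative to solvent controls, from duplicates.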
# [1] = compound: CCCS(=O)(=O)Nc1ccc(F)c(C(=O)c2c[nH]c3ncc(Cl)cc23)c1F
# Outline: as §1
# barasertib = compound: CCN(CCCOc1ccc2c(Nc3cc(CC(=O)Nc4cccc(F)c4)[nH]n3)ncnc2c1)CCOP(=O)(O)O [barasertib]
# Outline: as §1
# [2] = compound: CC[C@@H]1C(=O)N(C)c2cnc(Nc3ccc(C(=O)NC4CCN(C)CC4)cc3OC)nc2N1C1CCCC1
# Outline: as §1
# volasertib = compound: CC[C@@H]1C(=O)N(C)c2cnc(Nc3ccc(C(=O)N[C@H]4CC[C@H](N5CCN(CC6CC6)CC5)CC4)cc3OC)nc2N1C(C)C [volasertib]
# Outline: as §1
# [3] = compound: CCn1c(C(=O)N(C2CC2)C2CC2)cc2c3c(ncn3C)c(Nc3cc(C)n(C)n3)nc21
# Outline: as §1
# [4] = compound: CCn1cc(-c2ccnc3[nH]c(-c4cccc(CN(C)C)c4)cc23)c(-c2ccc(NC(=O)N(C)C)cc2)n1
# Outline: as §1
# [5] = compound: CN1CCC(CNc2ccc3ncc(-c4cccc(OC(F)(F)F)c4)n3n2)CC1
# Outline: as §1
# saracatinib = compound: CN1CCN(CCOc2cc(OC3CCOCC3)c3c(Nc4c(Cl)ccc5c4OCO5)ncnc3c2)CC1 [saracatinib]
# Outline: as §1
# sotrastaurin = compound: CN1CCN(c2nc(C3=C(c4c[nH]c5ccccc45)C(=O)NC3=O)c3ccccc3n2)CC1 [sotrastaurin]
# Outline: as §1
# alvocidib = compound: CN1CC[C@H](c2c(O)cc(O)c3c(=O)cc(-c4ccccc4Cl)oc23)[C@H](O)C1 [alvocidib]
# Outline: as §1
# Tubastatin A = compound: CN1CCc2c(c3ccccc3n2Cc2ccc(C(=O)NO)cc2)C1 [Tubastatin A]
# Outline: as §1
# [6] = compound: CNC(=O)C1=CC=CC=C1NC2=NC(=NC=C2Cl)NC3=C(C=C(C=C3)N4CCOCC4)OC
# Outline: as §1
# defactinib = compound: CNC(=O)c1ccc(Nc2ncc(C(F)(F)F)c(NCc3nccnc3N(C)S(C)(=O)=O)n2)cc1 [defactinib]
# Outline: as §1
# [7] = compound: CNc1nc(-c2ccc3c(N)n[nH]c3c2)cc(N2C[C@@H](C(=O)NC3CCCCC3)CC[C@H]2C)n1
# Outline: as §1
# encorafenib = compound: COC(=O)N[C@@H](C)CNc1nccc(-c2cn(C(C)C)nc2-c2cc(Cl)cc(NS(C)(=O)=O)c2F)n1 [encorafenib]
# Outline: as §1
# [8] = compound: COC(=O)[C@H](CCSC)NC(=O)C1=C(C=C(C=C1)NC[C@H](CS)N)C2=CC=CC=C2
# Outline: as §1
# alisertib = compound: COc1cc(Nc2ncc3c(n2)-c2ccc(Cl)cc2C(c2c(F)cccc2OC)=NC3)ccc1C(=O)O [alisertib]
# Outline: as §1
# [9] = compound: COc1cc2nc(-c3cc(F)ccc3O)nc(N[C@@H]3CNC[C@H]3C(C)(C)O)c2cc1OC
# Outline: as §1
# gefitinib = compound: COc1cc2ncnc(Nc3ccc(F)c(Cl)c3)c2cc1OCCCN1CCOCC1 [gefitinib]
# Outline: as §1
# UniProt Q14C86, sequence (Q14C86 whole entry, looked up): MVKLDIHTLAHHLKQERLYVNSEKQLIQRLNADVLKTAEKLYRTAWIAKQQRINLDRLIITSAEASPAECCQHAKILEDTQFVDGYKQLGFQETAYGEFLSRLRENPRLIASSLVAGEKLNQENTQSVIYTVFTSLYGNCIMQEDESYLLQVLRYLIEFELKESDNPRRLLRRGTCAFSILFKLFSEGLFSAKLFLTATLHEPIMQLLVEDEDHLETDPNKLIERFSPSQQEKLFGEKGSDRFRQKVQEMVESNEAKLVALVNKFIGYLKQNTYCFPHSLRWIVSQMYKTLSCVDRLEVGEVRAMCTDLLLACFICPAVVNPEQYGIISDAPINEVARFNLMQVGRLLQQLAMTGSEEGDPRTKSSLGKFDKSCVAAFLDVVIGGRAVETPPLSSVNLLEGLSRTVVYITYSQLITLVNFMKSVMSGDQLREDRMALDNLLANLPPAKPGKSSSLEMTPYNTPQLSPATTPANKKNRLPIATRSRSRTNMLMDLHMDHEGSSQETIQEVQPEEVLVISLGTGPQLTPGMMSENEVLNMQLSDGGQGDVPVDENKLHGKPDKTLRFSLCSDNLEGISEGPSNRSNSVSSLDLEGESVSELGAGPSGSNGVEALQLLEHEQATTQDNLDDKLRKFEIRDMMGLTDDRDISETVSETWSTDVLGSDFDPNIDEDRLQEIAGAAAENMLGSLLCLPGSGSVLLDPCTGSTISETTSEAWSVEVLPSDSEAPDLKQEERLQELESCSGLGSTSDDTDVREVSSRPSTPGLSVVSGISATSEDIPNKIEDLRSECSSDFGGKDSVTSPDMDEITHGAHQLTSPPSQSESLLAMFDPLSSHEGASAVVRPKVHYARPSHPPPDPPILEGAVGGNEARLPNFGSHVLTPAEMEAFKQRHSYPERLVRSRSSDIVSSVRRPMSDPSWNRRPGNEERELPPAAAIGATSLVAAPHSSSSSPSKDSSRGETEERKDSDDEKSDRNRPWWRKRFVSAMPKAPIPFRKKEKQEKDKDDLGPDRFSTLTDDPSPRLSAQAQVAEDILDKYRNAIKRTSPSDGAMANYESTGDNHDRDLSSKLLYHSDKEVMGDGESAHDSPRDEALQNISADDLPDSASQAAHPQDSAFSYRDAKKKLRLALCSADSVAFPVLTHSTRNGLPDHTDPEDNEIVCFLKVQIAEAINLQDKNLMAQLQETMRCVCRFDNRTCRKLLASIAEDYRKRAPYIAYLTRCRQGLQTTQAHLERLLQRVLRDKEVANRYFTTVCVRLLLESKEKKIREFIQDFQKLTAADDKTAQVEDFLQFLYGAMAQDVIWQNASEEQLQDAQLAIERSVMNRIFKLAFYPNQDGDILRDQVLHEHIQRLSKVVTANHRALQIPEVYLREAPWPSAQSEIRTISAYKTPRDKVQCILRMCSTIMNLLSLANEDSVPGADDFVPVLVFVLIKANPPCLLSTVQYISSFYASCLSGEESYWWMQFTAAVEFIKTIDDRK
# UniProt P51116, sequence (P51116 whole entry, looked up): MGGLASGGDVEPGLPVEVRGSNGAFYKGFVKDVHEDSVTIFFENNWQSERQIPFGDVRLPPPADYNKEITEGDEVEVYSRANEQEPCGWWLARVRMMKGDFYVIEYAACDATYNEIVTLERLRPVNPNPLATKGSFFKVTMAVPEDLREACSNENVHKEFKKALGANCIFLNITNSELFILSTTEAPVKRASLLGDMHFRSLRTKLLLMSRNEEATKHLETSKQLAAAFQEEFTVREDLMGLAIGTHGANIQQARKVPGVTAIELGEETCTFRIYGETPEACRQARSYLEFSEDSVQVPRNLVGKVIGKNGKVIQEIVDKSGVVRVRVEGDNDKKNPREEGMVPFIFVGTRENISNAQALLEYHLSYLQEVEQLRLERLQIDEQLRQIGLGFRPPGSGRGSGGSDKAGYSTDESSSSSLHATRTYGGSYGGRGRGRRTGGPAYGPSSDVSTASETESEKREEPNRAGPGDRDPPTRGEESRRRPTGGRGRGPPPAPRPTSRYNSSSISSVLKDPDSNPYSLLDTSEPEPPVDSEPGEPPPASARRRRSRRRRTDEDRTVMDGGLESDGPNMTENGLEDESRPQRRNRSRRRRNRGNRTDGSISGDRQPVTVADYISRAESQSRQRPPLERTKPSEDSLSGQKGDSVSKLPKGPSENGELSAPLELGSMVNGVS
# UniProt Q96EK7, sequence (Q96EK7 whole entry, looked up): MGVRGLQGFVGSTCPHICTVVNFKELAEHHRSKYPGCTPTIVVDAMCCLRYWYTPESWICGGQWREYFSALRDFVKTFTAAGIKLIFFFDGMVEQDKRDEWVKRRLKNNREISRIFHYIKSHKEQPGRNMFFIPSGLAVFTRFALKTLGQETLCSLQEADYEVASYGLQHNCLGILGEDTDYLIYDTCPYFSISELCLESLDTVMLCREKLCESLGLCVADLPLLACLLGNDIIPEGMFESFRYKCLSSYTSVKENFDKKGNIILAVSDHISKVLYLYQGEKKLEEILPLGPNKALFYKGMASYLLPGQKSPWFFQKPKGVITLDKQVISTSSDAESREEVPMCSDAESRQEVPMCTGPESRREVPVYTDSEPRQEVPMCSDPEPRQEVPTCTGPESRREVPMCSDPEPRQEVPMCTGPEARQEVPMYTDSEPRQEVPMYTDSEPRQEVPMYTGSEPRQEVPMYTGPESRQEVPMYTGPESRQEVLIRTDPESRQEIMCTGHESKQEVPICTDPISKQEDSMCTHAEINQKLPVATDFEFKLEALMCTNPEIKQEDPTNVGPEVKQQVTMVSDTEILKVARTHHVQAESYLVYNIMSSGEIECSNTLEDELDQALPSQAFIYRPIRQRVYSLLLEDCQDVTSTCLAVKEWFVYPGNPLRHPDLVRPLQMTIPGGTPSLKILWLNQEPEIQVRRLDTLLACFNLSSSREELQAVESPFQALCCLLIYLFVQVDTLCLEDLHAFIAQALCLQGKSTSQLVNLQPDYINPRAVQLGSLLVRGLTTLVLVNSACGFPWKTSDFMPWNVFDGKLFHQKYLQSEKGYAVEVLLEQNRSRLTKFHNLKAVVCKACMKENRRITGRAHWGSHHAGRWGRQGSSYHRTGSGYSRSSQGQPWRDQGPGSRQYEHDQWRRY
# UniProt Q9GZT9, sequence (Q9GZT9 whole entry, looked up): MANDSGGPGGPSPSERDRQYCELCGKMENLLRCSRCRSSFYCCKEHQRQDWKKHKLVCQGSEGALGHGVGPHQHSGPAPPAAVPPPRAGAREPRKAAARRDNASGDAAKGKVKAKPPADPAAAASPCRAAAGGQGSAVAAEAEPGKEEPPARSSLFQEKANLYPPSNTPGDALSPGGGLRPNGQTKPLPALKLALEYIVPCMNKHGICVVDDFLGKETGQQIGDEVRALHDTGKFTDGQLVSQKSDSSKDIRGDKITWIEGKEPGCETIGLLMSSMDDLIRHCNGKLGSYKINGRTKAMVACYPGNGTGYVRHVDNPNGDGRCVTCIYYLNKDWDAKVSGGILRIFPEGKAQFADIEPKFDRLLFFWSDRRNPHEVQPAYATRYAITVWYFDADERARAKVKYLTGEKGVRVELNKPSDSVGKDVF
# UniProt Q8NEZ5, sequence (Q8NEZ5 whole entry, looked up): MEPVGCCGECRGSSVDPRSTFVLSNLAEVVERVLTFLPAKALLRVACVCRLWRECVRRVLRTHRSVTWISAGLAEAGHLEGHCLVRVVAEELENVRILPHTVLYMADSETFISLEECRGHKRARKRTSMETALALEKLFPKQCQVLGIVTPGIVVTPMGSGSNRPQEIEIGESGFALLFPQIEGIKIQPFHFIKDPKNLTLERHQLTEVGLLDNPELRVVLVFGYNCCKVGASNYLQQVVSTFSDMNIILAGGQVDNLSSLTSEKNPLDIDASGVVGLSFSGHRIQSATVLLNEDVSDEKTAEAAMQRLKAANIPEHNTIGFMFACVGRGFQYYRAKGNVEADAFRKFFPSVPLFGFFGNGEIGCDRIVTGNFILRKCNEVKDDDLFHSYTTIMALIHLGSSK
# UniProt Q9NWS6, sequence (Q9NWS6 whole entry, looked up): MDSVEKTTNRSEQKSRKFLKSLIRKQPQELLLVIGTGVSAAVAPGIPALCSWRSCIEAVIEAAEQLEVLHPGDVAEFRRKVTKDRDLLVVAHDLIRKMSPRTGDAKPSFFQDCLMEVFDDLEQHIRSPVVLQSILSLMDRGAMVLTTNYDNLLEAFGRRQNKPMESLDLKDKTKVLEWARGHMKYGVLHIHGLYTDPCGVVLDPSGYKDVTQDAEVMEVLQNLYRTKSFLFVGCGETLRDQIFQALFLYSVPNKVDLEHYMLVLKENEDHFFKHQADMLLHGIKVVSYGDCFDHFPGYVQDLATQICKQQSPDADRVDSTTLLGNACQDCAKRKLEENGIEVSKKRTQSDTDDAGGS
# UniProt Q8N9F7, sequence (Q8N9F7 whole entry, looked up): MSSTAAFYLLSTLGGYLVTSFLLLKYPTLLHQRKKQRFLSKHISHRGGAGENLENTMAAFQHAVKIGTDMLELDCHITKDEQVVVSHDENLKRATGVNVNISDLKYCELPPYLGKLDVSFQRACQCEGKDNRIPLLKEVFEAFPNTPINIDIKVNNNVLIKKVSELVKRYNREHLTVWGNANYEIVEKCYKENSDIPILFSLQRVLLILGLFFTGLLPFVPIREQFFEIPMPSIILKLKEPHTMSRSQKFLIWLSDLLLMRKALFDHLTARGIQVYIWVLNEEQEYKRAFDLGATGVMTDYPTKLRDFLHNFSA
# UniProt O43768, sequence (O43768 whole entry, looked up): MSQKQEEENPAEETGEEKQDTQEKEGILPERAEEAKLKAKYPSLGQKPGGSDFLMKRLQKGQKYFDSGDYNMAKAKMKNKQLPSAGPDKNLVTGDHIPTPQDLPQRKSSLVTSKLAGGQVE
# UniProt P48507, sequence (P48507 whole entry, looked up): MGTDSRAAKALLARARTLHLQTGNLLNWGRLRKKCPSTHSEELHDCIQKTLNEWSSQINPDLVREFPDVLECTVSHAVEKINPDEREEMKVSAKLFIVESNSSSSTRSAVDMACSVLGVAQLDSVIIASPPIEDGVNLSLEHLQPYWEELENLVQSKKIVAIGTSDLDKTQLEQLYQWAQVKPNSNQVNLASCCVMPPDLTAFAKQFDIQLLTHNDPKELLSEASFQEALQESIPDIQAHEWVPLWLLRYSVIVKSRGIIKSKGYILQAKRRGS
Target,log2 fold change (vemurafenib),log2 fold change [1],log2 fold change (barasertib),log2 fold change [2],log2 fold change (volasertib),log2 fold change [3],log2 fold change [4],log2 fold change [5],log2 fold change (saracatinib),log2 fold change (sotrastaurin),log2 fold change (alvocidib),log2 fold change (Tubastatin A),log2 fold change [6],log2 fold change (defactinib),log2 fold change [7],log2 fold change (encorafenib),log2 fold change [8],log2 fold change (alisertib),log2 fold change [9],log2 fold change (gefitinib)
ENSA isoform 3 (UniProt O43768),-0.034,-0.016,-0.052,0.049,0.025,0.033,0.212,-0.058,-0.021,-0.007,0.015,-0.038,-0.012,0.03,-0.027,-0.024,-0.053,-0.014,0.001,0.001
FBXO22 (UniProt Q8NEZ5),0.017,0.001,0.025,0.011,-0.027,0.012,-0.002,-0.008,-0.015,0.01,-0.027,-0.002,-0.074,0.01,-0.004,-0.014,-0.006,0.034,0.013,0.017
FMNL1 isoform 3 (UniProt O95466),0.022,-0.008,-0.002,0.028,-0.088,-0.035,0.026,-0.032,0.007,-0.006,0.011,-0.053,0.015,0.021,0.015,0.093,0.018,0.029,0.044,-0.061
FAM120B (UniProt Q96EK7),0.001,0.045,-0.009,0.01,-0.029,0.033,-0.011,-0.085,0.005,0.008,-0.005,-0.063,0.016,0.073,-0.02,0.029,0.034,-0.007,-0.001,0.021
"FADS1, A0A0A0MR51",-0.041,0.145,-0.018,0.02,-0.187,-0.062,-0.021,-0.078,-0.026,-0.037,0.03,0.1,0.158,0.084,0.011,-0.055,0.03,-0.008,-0.067,-0.001
GDPD1 (UniProt Q8N9F7),0.116,0.055,-0.005,0.041,-0.008,0.004,0.074,-0.032,-0.023,0.005,0,-0.023,0.006,-0.03,0.046,0.059,-0.272 (active),-0.018,-0.027,-0.035
FXR2 (UniProt P51116),0,0.041,-0.003,-0.021,-0.028,0.028,0.007,-0.076,0.034,-0.009,0,-0.159,-0.083,-0.117,-0.018,0.06,0.064,0.017,0.013,0.012
"EED, A0A5F9ZI63",-0.019,0.034,-0.029,0.005,0.015,-0.012,-0.047,0.049,0.026,0.031,-0.007,-0.026,0.039,0.003,0.036,0.004,0.063,-0.01,0.013,-0.025
FDFT1 (UniProt P37268),-0.012,0.111,0.023,0.005,-0.069,0.01,-0.047,-0.022,-0.019,0.437 (active),0.002,-0.037,-0.033,-0.048,-0.018,0.047,-0.155,0.068,0.018,0.016
FAM118A (UniProt Q9NWS6),-0.013,0.011,0.018,-0.017,-0.009,-0.031,-0.135,0.077,0.063,0.025,0.006,-0.153,0.077,-0.007,0.002,-0.017,0.002,0.008,0.03,0.003
FAM83A (UniProt Q86UY5),0.038,-0.002,0.035,-0.001,0.003,0.05,0.103,0.06,0.01,-0.049,-0.095,-0.039,0.061,-0.055,0.015,0.02,0.07,0.02,-0.013,0.017
FASTKD2 (UniProt Q9NYY8),-0.014,-0.002,0.037,0.004,-0.036,0.011,-0.072,0.03,0.012,0.014,0.014,-0.065,0.016,0.056,0.036,-0.016,-0.004,0.021,-0.033,0.021
EGLN1 (UniProt Q9GZT9),-0.052,-0.041,-0.025,-0.078,-0.076,0.007,0.019,-0.001,0.029,0.034,-0.017,-0.088,0.025,0.033,-0.026,0,0.091,0.009,0.022,-0.003
GAPVD1 isoform 6 (UniProt Q14C86),0.011,0.006,0.01,-0.077,-0.036,0.027,0.046,-0.083,0.014,0.012,0.01,-0.112,0.015,0.018,-0.04,0.014,0.097,0.005,-0.017,-0.012
GCLM (UniProt P48507),0.014,0.025,-0.007,0,-0.015,-0.013,-0.011,-0.012,0.011,-0.022,0.028,-0.049,0.003,0.003,-0.038,-0.003,-0.004,0.05,0.002,-0.023
